High-throughput results (PubChem BioAssay)
This is a sample that favours compounds with a hit; in the whole collection about 21% have one here.
Shiga inhibitor: blocks Shiga toxin action in Vero cells | Vero cells, Shiga toxin protein synthesis inhibition reporter | inhibition, % at 38.7 µM | hit rate 9.2% among 290,000 | AID 2315; in the data active means inhibition mostly above about 28%, no sharp cut-off; inactive means mostly below about 43%; further: 0% is about no effect
SARS PLpro yeast: SARS-CoV PLP inhibition in yeast; Potency, µM (highest dose often 32.9 µM), inactives show at the highest dose activity, positive = growth rescue, actives largely listed as activators; S. cerevisiae expressing SARS-CoV PLpro, growth rescue; hit rate 0.19% among 330,000; further: potency means the concentration at half of the fitted maximal effect; 0% is about no effect; nearly all actives have a fitted effect of over 55% in size
NS1 function inh: blocks influenza NS1 protein function | Potency, µM (series often up to 46.1 µM), inactives show at the top dose activity, positive = more growth | hit rate 0.4% among 270,000; further: potency means the concentration at half of the fitted maximal effect; actives are rising curves; nearly all actives have a fitted effect of over 50% in size
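Growth recovery, yeast-based: influenza A NS1 expressed in S. cerevisiae causes slow growth, and suppressors are detected by OD600. The parent strain without NS1 is used as positive control.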
Pf growth 96h: inhibits malaria parasite growth, 96 h | P. falciparum luciferase reporter growth, 96 h | Potency, µM (highest dose often 28.7 µM), inactives show at the highest dose activity change, negative = inhibition, most hits filed as inhibitors | hit rate 6.9% among 320,000 | AID 504834; active means well fitted inhibition curve with a large enough effect; inconclusive means small, poorly fitted or top-dose-only effect, or another doubt; inactive means no such curve, though single readings can be large or run the other way; further: potency means the concentration at half of the fitted maximal effect; on the % scale 0 is the no-effect control and ±100 the full control effect
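Cell-based qHTS: luciferase-tagged P. falciparum in erythrocytes (2% hematocrit, 0.05% parasitemia final) incubated with compounds for 96 hours, 37 C, 5% CO2; luciferase detection reagent then added and luminescence measured.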
Pf growth 48h: P. falciparum growth inhibition at 48 hours (one generation). P. falciparum luciferase growth in erythrocytes, 48 h. hit rate 5.9% among 310,000. Potency, µM (highest dose often 28.7 µM), for inactives: at the top dose activity change, negative = inhibition, usual class: inhibitors; active means well fitted inhibition curve with a large enough effect; inconclusive means small, poorly fitted or top-dose-only effect, or another doubt; inactive means no such curve, though single readings can be large or run the other way; further: potency means the concentration at half of the fitted maximal effect; on the % scale 0 is the no-effect control and ±100 the full control effect
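Parasite viability was followed by luminescence of a genomically integrated firefly luciferase. Cultures held 0.1% parasitemia at 2% hematocrit (final), incubated under 5% CO2 at 37 C.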
CHX counter: counter-screen hit for Shiga toxin inhibitors, cycloheximide; max response, %; hit rate 12% among 300,000; cell reporter, cycloheximide protein synthesis inhibition counterscreen; in the data active means max response mostly above about 13%, no sharp cut-off; inactive means mostly below about 14%; further: read at 38.3 µM for the half of the compounds with a filed dose; 0% is about no effect
* = called active by the depositor; ? = inconclusive; . = no result given; [ ] = remark or other dose. Unless noted, the call rests on the fitted dose curve.

SMILES	Shiga inhibitor	SARS PLpro yeast	NS1 function inh	Pf growth 96h	Pf growth 48h	CHX counter
C=CCn1c(O)c(CN2CCOCC2)c(C)c(C#N)c1=O	91.1*	3.2%	-6.3%	?	2.5%	29.9*
O=C1c2c(O)cc(O)cc2O[C@H](c2ccc(O)c(O)c2)C1O (stereo not given in full)	-10.2	.	.	.	.	-7.4
Clc1c(CSc2nc3ccccc3o2)nc2ccccn12	54.5	-9.6%	-126.8%	.	99.8%	33.5*
C[C@H]1CCC2[C@](C)(CO)[C@@H](O)CC[C@]2(C)[C@@]12CCC(CO)(CCO)O2 (stereo not given in full)	-7.8	-2.2%	-0.2%	-0.8%	5.6%	0.8
O=C(NN=Cc1ccccc1C(=O)O)c1cccc(S(=O)(=O)Nc2cccc(C(F)(F)F)c2)c1	.	3.8%	.	.	.	.
CS(=O)(=O)N(Cc1ccccc1)c1ccccc1C(=O)N1CCN(c2ccccc2)CC1	1.2	-7.7%	-7.7%	?	?	-7.8
Cc1cccc(-c2noc(CNC(=O)c3ccoc3C)n2)c1	8.2	-6.3%	-10.5%	-2.4%	12.4%	11.4
Fc1ccc(-c2nnsc2Sc2ccccn2)cc1	67.1*	1.0%	.	8.6%	29.5%	33.6*
COCCCNC(=O)c1c(N)n(-c2ccc3c(c2)OCO3)c2nc3ccccc3nc12	20.1	-1.4%	-39.9%	10.6%	6.57µM*	8.7
COc1cc([N+](=O)[O-])ccc1NC(=O)C[n+]1ccccc1	-9.2	26.9%	-7.7%	54.5%	-3.3%	-2.5
O=C(CCNc1n[nH]c(=O)[nH]c1=O)N/N=C/c1ccc(C(F)(F)F)cc1	22.7	1.7%	.	-12.7%	8.6%	12.1
CN1/C(=C\C(=O)c2cccnc2)Sc2ccccc21	93.1*	-1.7%	-51.7%	?	69.3%	42.5*
Cc1cc(C)c(S(=O)(=O)c2cccc(Cl)c2)c(Cl)n1	27.0	-2.3%	.	?	10.4µM*	22.4
CC(C)(C)C(=O)N/C(N)=N/c1nc2ccccc2o1	71.1*	-1.7%	-2.0%	400.0%	263.9%	49.6*
CC(C)OC(=O)c1cccc(-c2ccc(C=O)o2)c1	80.3*	-28.6%	-30.7%	-1.1%	33.5%	76.7*
Brc1ccccc1/C=N/Nc1ccc2ccccc2n1	65.5*	-60.1%	-23.5%	?	214.5%	44.5*
C=CCn1c(C)cc(C)c(C#N)c1=O	33.7	-1.1%	21.5%	21.7%	30.6%	0.1
C#CCOCCOCCOCCNc1nc(N2CCN(C(=O)[C@H](Cc3ccc(O)cc3)n3cc(CCO)nn3)CC2)nc(N2CCN(C(=O)[C@H](Cc3ccc(O)cc3)n3cc(CCO)nn3)CC2)n1	-8.3	7.5%	-16.8%	-22.8%	3.6%	-1.8
Oc1ccc(N=Nc2ccccc2)o1	42.1*	-11.8%	-64.3%	19.4%	5.5%	30.1*
Brc1c(CSc2nncn2-c2ccccc2)nc2ncccn12	-12.8	14.0%	17.8%	-18.9%	-10.1%	14.3
CC(C)(C)c1ccc(OCC(=O)N2CCN(c3ncccn3)CC2)cc1	12.9	2.1%	-29.7%	31.2%	-5.7%	1.9
Cc1c(C(=O)NCc2ccc3c(c2)cc(C)n3C)cccc1[N+](=O)[O-]	-10.5	12.4%	16.5%	-19.9%	16.4%	-1.3
Cc1cc(C)c2nc(N3CCC(C(=O)N4CCCC4)CC3)sc2c1	8.1	-0.5%	-66.6%	?	8.28µM*	12.1
CCCCn1c(O)c(C=NC2CC3CCC2(C)C3(C)C)c(=O)[nH]c1=O (stereo not given)	22.7	0.6%	-45.8%	?	10.4µM*	7.2
CC(C)COC(=O)c1ccc(N)cc1	.	.	.	21.8%	27.8%	.
SMILES	Shiga inhibitor	SARS PLpro yeast	NS1 function inh	Pf growth 96h	Pf growth 48h	CHX counter
C[C@H](NC(=O)[C@@H]1CSC2c3ccccc3C(=O)N21)C(=O)NCCc1ccccc1 (stereo not given in full)	51.3*	18.7%	-6.9%	96.0%	50.4%	42.8*
CC(C)(C)C(=O)NC(=S)NNC(=O)C(c1ccccc1)c1ccccc1	-3.5	-1.7%	-37.4%	?	13.1µM*	3.0
COc1cc2cc(CCOC(=O)c3ccco3)oc(=O)c2cc1OC	.	-2.9%	.	?	18.7%	.
C=CCc1c(C)nc2c(C)cccc2c1SC(=N)N	-9.0	1.0%	-5.4%	14.7µM*	?	0.8
O=C(N/N=C/c1cccc2ccccc12)c1ccccc1Cl	48.6	-3.9%	-44.3%	29.4%	-7.2%[0.00184 µM]	13.4*
COc1ccccc1CNC(=O)c1ccc(NC(=O)CC2SC(N3CCCC3)=NC2=O)cc1 (stereo not given)	.	-6.0%	.	.	.	.
O=C(O)c1ccc(Nc2ncnc3ccccc23)cc1	20.3	0.4%	1.2%	9.1%	31.2%	15.8*
NS(=O)(=O)C#Cc1ccccc1	15.2*	.	.	.	.	26.4*
COc1ccc(-c2nc(NC3=NCCCCC3)sc2C)cc1	14.0	-0.7%	.	2.6%	7.5%	8.2
Nc1nc2n(n1)C1(CCCCC1)C1=C(CCCC1)N2	-11.8	-0.6%	?	10.4µM*	-0.9%	-1.2
O=C(CCN1CCCCO1)N1CCCC(Nc2cccc(F)c2)C1 (stereo not given)	2.7	-4.9%	6.8%	?	37.6%	-3.4
Clc1ccccc1/C=C/c1ccnc2ccccc12	62.8*	-0.6%	-50.9%	?	1.4%	45.7*
CC1CN(S(=O)(=O)c2cccc(-c3cn4cccnc4n3)c2)CC(C)O1 (stereo not given)	-13.0	0.4%	?	3.7%	7.38µM*	7.5
CC(C)CC(=O)OC1C(N2CCOCC2)c2c(ccc(/C=C/C(=O)N3CCOCC3)c2O)OC1(C)C (stereo not given)	-2.7	-0.3%	-3.6%	2.62µM*	?	-2.2
FC(F)(F)c1cccc(OCCN2CCN(Cc3ccccc3)CC2)c1	-17.1	-33.7%	5.2%	10.4µM*	11.9%	-4.3
O=C(CSc1nc(-c2ccccc2)nc2ccccc12)Nc1nccs1	2.7	-1.3%	-33.5%	?	-8.0%	-2.8
C=CCSc1nnc(CNC(=O)c2ccc(Cl)cc2)n1CC	-12.4	0.9%	1.9%	-26.3%[5.75 µM]	-18.4%	-3.2
Cc1ccc(C)n1-c1ccc(-n2cnnn2)cc1	-4.1	-0.1%	-9.0%	?	?	-4.3
Cc1cc(C)n2nc(CC(=O)NCc3ccccc3Cl)nc2n1	40.1	-15.3%	5.7%	3.29µM*	7.0%	6.2
Cc1cccc(Nc2nc(N)nc(CCl)n2)c1	77.3*	-0.7%	0.6%	9.28µM*	?	60.8*
Cc1ccc(S(=O)(=O)Oc2ccc(/C=C(/NC(=O)c3ccccc3)C(=O)Nc3ccccc3)cc2)cc1	-8.8	3.9%	?	9.28µM*	?	3.5
CCOc1ccc(/C=C2\SC(=S)NC2=O)cc1OC	40.8*	-4.3%	-45.9%	13.1µM*	-11.4%	14.4*
CC(=O)c1ccc(S(=O)(=O)NCCc2csc(-c3cccnc3)n2)cc1	11.4	-9.1%	0.2%	?	?	-1.7
CCc1cc(=O)oc2cc(C)cc(OCC(=O)NCc3ccncc3)c12	-8.2	-6.4%	2.2%	-12.4%	-0.5%	2.5
CN(C)S(=O)(=O)c1cc(NC(=O)c2ccc(-n3ccnc3)c([N+](=O)[O-])c2)ccc1Cl	19.2	-9.3%	12.2%	?	8.28µM*	-1.9
